The whole screen tested about 4,800 compounds, of which about 420 (8.8%) showed an effect of 50% or more. Only a selection was taken, and strong results are over-represented in it overall.
test system: Plasmodium falciparum; test: Confirmatory screen in NF54 nanoGlo assay, in single point, at 2uM, 72h; assay type: functional, Erythrocyte; conditions: timepoint 72 hour

Structure (SMILES)	% Inhibition [%]
c1ccc2c[n+](Cc3ccc4ccccc4n3)ccc2c1	50
O=C(c1cc2c(s1)CCCC2)N1CCC[C@H](c2nnc3ccccn23)C1	-17
CC1(C)Cc2nc3ccccc3c(NCc3ccccc3)c2[C@@H](O)C1	44
O=C(Cn1cnc2cc3c(cc21)OCCCO3)N1CCc2ccccc21	0
CCOC(=O)c1cnc(N2CCCC2)nc1C1CCN(C(=O)OC(C)(C)C)CC1	-2
CC(C)(C)OC(=O)N1CCN(C[C@H]2CN(c3ccc(F)cc3)C(=O)O2)CC1	-11
CC1(C)C2CCC13CS(=O)(=O)N=C3C2 (stereo unspecified)	3
Cn1ncc2c(NCCO)nc(N3CCCCCC3)nc21	5
COCc1nncn1C1CN(C(=O)Cc2cc(OC)cc(OC)c2)C1	-16
CC1NC2(C(=O)N(Cc3ccc(F)cc3)c3ccccc32)C2C(=O)N(c3cccc4ccccc34)C(=O)C12 (stereo unspecified)	4
CN(c1ccc(Cl)cn1)S(=O)(=O)c1ccc2ncccc2c1	-22
c1ccc2oc(N3CCCCCCC3)nc2c1	-5
CCOc1ccc(Nc2c3ccccc3nc3ccccc23)cc1	86
CN(c1ncc(S(=O)(=O)c2ccccc2)c(N)n1)C1CCCCC1	-9
COc1ccc2c(c1)CCN2S(=O)(=O)c1ccc2c(c1)OCCO2	-4
CCOC(=O)c1c(C(F)(F)F)[nH]n2c(C(F)F)nnc12	-3
O=C(Cn1c(Cc2ccc(Cl)cc2)nc2ccccc21)Nc1ccccc1	14
COc1nccnc1N(C(C)=O)S(=O)(=O)c1ccc(NC(C)=O)cc1	-13
CCc1ccc(CN2C(=O)c3c(C(=O)OC)ncn3C[C@@]2(C)C(=O)NC2CCCCCC2)cc1	1
CCOC(=O)c1c(CN2CCCC2)n(C)c2cc(-c3cccnc3)c(O)c(Cn3ccnc3)c12	60
CCNC(=O)N1CCCC[C@@]1(C)c1noc(-c2ccc(F)cc2)n1	5
COc1cc(C)c2[nH]c3c(c(=O)c2c1)CN(CC(=O)Nc1ccc(F)c(C)c1)CC3	14
CCc1nnc2ccc(S(=O)(=O)Nc3cc(F)cc(F)c3)cn12	-5
CC(C)(C)OC(=O)NCC1CCCCC1C(F)(F)F (stereo unspecified)	0

Structure (SMILES)	% Inhibition [%]
CC(C)Cn1c(C(F)(F)F)cnc1N	3
CNC(=O)[C@@H]1C[C@H](NCc2cc(OC)c(OC)c(OC)c2)CN1CC(c1ccccc1)c1ccccc1	63
COc1ccccc1C(=O)NC1=NN2C(=NC(c3ccc(Cl)cc3)=C[C@H]2c2ccc(Cl)cc2)N1	94
CN1CCC2C(CCN2C(=O)Nc2ccc(Cl)c(C(F)(F)F)c2)C1 (stereo unspecified)	2
O=C(CN1C[C@@H](c2ccccc2)Oc2ccccc2C1=O)Nc1ccccc1	-16
CCN(CC)C(=O)c1cnc2snc(C)c2c1N1CCC(C(=O)Nc2c(C)cc(C)cc2C)CC1	57
C#Cc1cc(C(F)(F)F)cc(C#N)c1N	5
Cc1c(C)n(CC(O)CNC(C)c2ccccc2)c2c(Cl)cccc12 (stereo unspecified)	64
CC1CC(C)CC2(C1)NC(=O)N(CCC1OCCO1)C2=O (stereo unspecified)	-1
Cc1ccc(C(=O)Nc2cc3c4c(c2)C2CCCC2CN4CC2CCCC32)cc1 (stereo unspecified)	60
COc1ccc(S(=O)(=O)N2CCN(Cc3noc(CCC(=O)N(C)Cc4ccccc4)n3)CC2)cc1	-6
CC(C)(C)OC(=O)NCc1ccccc1O	1
Cc1nn(C)c(C)c1-c1cc(C(=O)Nc2sc3c(c2C#N)CCCC3)c2ccccc2n1	-13
CCn1cc(NC(=O)CCn2ncc3c(Cl)cccc32)cn1	-6
Cc1cc(NC(=O)C(=O)Nc2cnn(CCC(C)C)c2C)n(C)n1	-7
Cn1c(Cc2n[n+]3c(-c4ccccc4)cc(-c4ccccc4)nc3n2C)n[n+]2c(-c3ccccc3)cc(-c3ccccc3)nc12	99
CCN1CCN(c2cccc(NC(=O)c3ccc4[nH]c5ccccc5c(=O)c4c3)c2)CC1	93
COc1ccccc1N1CCN(Cc2nc3ccccc3c(=O)n2-c2ccc(F)cc2)CC1	6
CCCn1c(C)cnc1C1CN(S(=O)(=O)c2ccc(C)c(F)c2)C1	-6
CCNC(=O)C[C@H]1CCCCN1C(=O)C1CCN(Cc2csc(C)n2)CC1	-1
COc1ccc(Cl)cc1C(=O)N(C1CCOCC1)[C@H]1CCCN(S(C)(=O)=O)C1	-9
COc1cccc(NC(=O)Cn2c(=O)n(C)c(=O)c3sc(N4CCCC4)nc32)c1	0
Cc1ncc(CN(C)[C@@H](C)C(=O)Nc2ccc3c(c2)OC2(CCCCC2)O3)s1	-4
COC(=O)c1nc2ccccc2c(-c2cn(-c3ccc(C(F)(F)F)cc3)nn2)c1C(=O)OC	1

Structure (SMILES)	% Inhibition [%]
N#Cc1nc2c(C#N)c(N)n(CCc3ccccc3)c2nc1C#N	87
O=C(c1sc2ccccc2c1Cl)n1nnc2ccccc21	-8
CC(C)(C)c1nc(Cn2c3c(sc2=O)CCCC3)no1	1
O=C(NCCc1nnc[nH]1)C1(Cc2ccccc2)CC2CCC1C2 (stereo unspecified)	-9
C[C@@](CO)(NC(=O)Nc1cc(-c2ccco2)ccc1F)C1CC1	-4
COc1ccccc1CNCCNC(=O)c1ccncc1	8
Cc1cc(C(=O)Nc2ccc3ccccc3c2)co1	-5
Cc1ccc2nc3c(c(N)c2c1)CCCCN3C	-10
CC(C)(C(=O)Nc1nccs1)c1cccnc1	-2
CCN(CC)c1ccc(N2C(=O)c3c(Br)c(Br)c(Br)c(Br)c3C2=O)cc1	5
O=C(Cc1cccs1)NC1CCN(c2nnc3ccc(Cl)cn23)CC1	-12
O=C(Nc1cnc2ccccc2c1)c1ccccc1C(=O)c1ccc(F)cc1	96
Cc1cc2[nH]ncc2cc1NC(=O)c1ccco1	-8
Cc1ccccc1C(=O)N(Cc1cccc(F)c1)c1ccc(CC(=O)NCCN2CCCCC2)cc1	44
Cc1nn(C)cc1-c1nnc(-c2ccccc2)o1	-17
CNC(=O)CNC(=O)c1cccc(Cl)c1	-1
O=C(c1ccccc1)N1N=C(C(F)(F)F)C2CCCCCC21O (stereo unspecified)	-11
Cc1ccc(C(=O)Nc2c(C(N)=O)sc3nc(C(F)F)cc(C4CC4)c23)cc1	-16
COCc1cc(C)n(CC#N)c(=O)c1C#N	11
COc1ccccc1CN1COc2cc3c(cc2C1)OCO3	22
Cn1cccc1C(=O)NC1CCN(c2ccc(Cl)c(C#N)n2)CC1	-5
COc1ccc(C(=O)N(C(=O)c2ccc(OC)cc2)c2c3c(nc4ccccc24)CCCC3)cc1	72
CC(C)c1cc(CN(Cc2cc(C(C)C)c(O)c(C(C)C)c2)C2CCCCC2)cc(C(C)C)c1O	96
